# Laboratory results: PubChem BioAssay (NCI)
# The panel holds about 83,000 compounds, 20% with a hit somewhere; the sample as a whole holds those more often.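 Negative percent growth values reflect cell death: -40 means 40% of the cells present at the start died, and -100 means all died.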 Values without a mark were called inactive. Calls of active or inactive are those of the source. Rule for the calls: active = growth percent below 10; inactive = the rest.
# Key:
# Assay in all cases: NCI-60 one-dose screen, 48 h (100 = growth as untreated, 0 = no growth, -100 = all killed)
# Details in all cases: 10 µM unless noted
# [1] = system: NCI-H23 lung
# [2] = system: NCI-H226 lung
# [3] = system: NCI-H322M lung
# [4] = system: HOP-62 NSCLC
# [5] = system: NCI-H460 lung
# [6] = system: HOP-92 NSCLC
# [7] = system: NCI-H522 lung
# [8] = system: A549/ATCC NSCLC
# [9] = system: 786-0 renal
# [10] = system: COLO 205 colon
# [11] = system: DU-145 prostate
# [12] = system: K-562 leukemia
# [13] = system: MALME-3M melanoma
# [14] = system: MDA-MB-231 breast
# [15] = system: RXF 393 renal
# [16] = system: SF-268 CNS
# [17] = system: SF-295 CNS
# [18] = system: SF-539 CNS
# [19] = system: UACC-257 melanoma
# [20] = system: M14 melanoma
SMILES,growth [1],growth [2],growth [3],growth [4],growth [5],growth [6],growth [7],growth [8],growth [9],growth [10],growth [11],growth [12],growth [13],growth [14],growth [15],growth [16],growth [17],growth [18],growth [19],growth [20]
O=S(=O)(Nc1ccc(Cl)cc1Cl)c1ccc(-c2cnc(C3CC3)o2)cc1,28.2%,59%,36.5%,31.5%,12.7%,51.2%,-1.33% (active),26.5%,41.4%,4.78% (active),8.88% (active),10.9%,37.7%,44.2%,-10.7% (active),53.6%,1.37% (active),-13.5% (active),55.4%,10.8%
COc1ccc(C/C(C)=C(\c2ccc(OCCN3CCCCCC3)cc2)c2ccc(OC(=O)C3CCCCC3)cc2)cc1,63.5%,78.3%,73.5%,74.5%,38.1%,19.6%,63.4%,65.2%,68.9%,10.5%,72.4%,9.51% (active),66%,67.6%,60.4%,64.2%,86.1%,74.7%,77.5%,73.1%
COc1ccc(-c2cc(NC(=O)Nc3ccc(O)cc3)no2)cc1,89.5%,84.2%,66.8%,88.5%,86.2%,94%,44.8%,67.6%,77.3%,105%,66.7%,29.2%,78%,67.5%,90.9%,62.2%,58.9%,69.5%,84.6%,35.1%
C=C1CC2(OC1=O)C(=O)N(CCCCCCCCCCCCN1C(=O)C3(CC(=C)C(=O)O3)c3ccccc31)c1ccccc12 (stereo not given),84.6%,78.6%,95.1%,94.1%,73.1%,42.2%,16.2%,97.6%,99.1%,82.6%,98.7%,6.7% (active),75.5%,55.8%,52.8%,93%,97.6%,87.3%,94.9%,79.4%
CCCCCCCCCCCCCCCCCCNC(=O)[C@H]1CSC(c2ccc(OC)c(F)c2)N1 (stereo not given in full),36.9%,-68% (active),38.4%,-82.9% (active),-67.8% (active),37.8%,56.7%,20.9%,22.8%,102%,67.1%,0.509% (active),-57.4% (active),-42.8% (active),-34% (active),-61% (active),87.5%,-15.1% (active),70.3%,-76.7% (active)
CCNS(=O)(=O)c1ncnc2nc[nH]c12,97.1%,120%,111%,105%,104%,98.6%,88.5%,119%,104%,112%,102%,109%,116%,119%,122%,132%,109%,95.9%,126%,119%
Cc1ccc2cnc(N)c(C#Cc3cncc(C(=O)Nc4ccc(CN5CCN(C)CC5)c(C(F)(F)F)c4)c3)c2c1,-63.8% (active),-75.8% (active),-97.2% (active),-85.2% (active),-78.8% (active),-80.9% (active),-71% (active),-79.4% (active),-79.6% (active),-70.3% (active),-95.8% (active),-50.5% (active),-83.4% (active),-94.8% (active),-93% (active),-69% (active),-87.2% (active),-99.2% (active),-64.7% (active),-62.2% (active)
Brc1cccc(-c2nc(-c3ccc4c(c3)OCCO4)co2)c1,71.3% [25 µM],78.2% [25 µM],90.7% [25 µM],57.9% [25 µM],25.2% [25 µM],80.4% [25 µM],24.5% [25 µM],56.3% [25 µM],78% [25 µM],50.5% [25 µM],88.2% [25 µM],18.5% [25 µM],50.2% [25 µM],47.5% [25 µM],66.2% [25 µM],73.6% [25 µM],52.4% [25 µM],52.2% [25 µM],87.3% [25 µM],46% [25 µM]
CCN(CC)CC(C)Nc1ccc([N+](=O)[O-])c2sc3ccccc3c(=O)c12 (stereo not given),33.5%,24%,26.6%,46.2%,9.64% (active),7.52% (active),0.683% (active),14.2%,16.3%,10.8%,27.6%,-14.2% (active),-6.6% (active),51.5%,32.4%,27.3%,25%,29.5%,-10.4% (active),44.9%
CN1CCN(Cc2ccc(NC(=O)c3cncc(C#Cc4c(N)ncc5ccc(C#N)cc45)c3)cc2C(F)(F)F)CC1,47%,3.8% (active),-29.2% (active),58.4%,-73.8% (active),13.9%,-53.7% (active),-65.6% (active),-59.6% (active),21.2%,-60.2% (active),-39.3% (active),-81.9% (active),-82% (active),-76.6% (active),-43.3% (active),85.9%,39.7%,68.7%,-45.5% (active)
NS(=O)(=O)N(c1cc(C(F)(F)F)cc(C(F)(F)F)c1)C1CCN(Cc2ccc(F)cc2)CC1,55.5%,69.3%,81.7%,77.3%,58.4%,34.9%,43.2%,66.5%,55.5%,-62.7% (active),99%,26.1%,29%,67.7%,41.7%,79.9%,81.6%,83.1%,62.1%,46.6%
CC(C)[C@@H]1CC[C@]2(C(=O)NCCCCN=C(N)N)CC[C@]3(C)[C@H](CC[C@@H]4[C@@]5(C)CCC(=O)C(C)(C)[C@@H]5CC[C@]43C)[C@@H]12,69.3%,84.1%,73.8%,72.6%,58.9%,57.6%,19.5%,80.9%,70.7%,2.37% (active),81.3%,24.6%,19%,74.3%,93.8%,54.8%,102%,69.5%,71.1%,71.2%
CC1(C)CC(C(=O)OCCCCCCCCCCC[P+](c2ccccc2)(c2ccccc2)c2ccccc2)C(C)(C)N1O (stereo not given),-61.1% (active),-65.6% (active),-20.6% (active),-45.5% (active),-79.8% (active),-68.8% (active),-29.4% (active),-42.6% (active),-75.4% (active),-79.9% (active),-85.3% (active),-76.3% (active),-68.3% (active),-70.2% (active),-68.8% (active),-92.9% (active),-71.3% (active),-93.1% (active),-77.1% (active),-13.2% (active)
CN[C@@]12CC3(C=CC(=O)C=C3)O[C@]1(Cc1ccc(OC)cc1)N(C)C(=O)N2,91%,89.4%,79.9%,114%,101%,94.4%,-23.6% (active),74.4%,84.2%,47.3%,101%,13.1%,107%,110%,50.7%,96.7%,109%,45.3%,78.8%,63%
